Source: PubChem BioAssay AID1347420 (Sanford-Burnham Center for Chemical Genomics, 2020)
Hit rate of the full screen: of about 1,300 compounds, about 980 (75%) were called active. Not shown: some 4% with an inconclusive outcome. The list shows a part of the results. Values without a mark were called inactive.

biological target: Sulfhydryl oxidase 1 (Homo sapiens) (UniProt O00391); test: QSOX1 enzyme inhibitors, primary screen, biochemical, HyperBlu H2O2 luminescence, HTS (AID 1347420); details: recombinant QSOX1, HyperBlu H2O2 luminescence, at 12.5 µM, active compounds read high; active = any value above zero unless noted; also: values above 100% were filed as inconclusive
Sequence (O00391 whole entry, looked up): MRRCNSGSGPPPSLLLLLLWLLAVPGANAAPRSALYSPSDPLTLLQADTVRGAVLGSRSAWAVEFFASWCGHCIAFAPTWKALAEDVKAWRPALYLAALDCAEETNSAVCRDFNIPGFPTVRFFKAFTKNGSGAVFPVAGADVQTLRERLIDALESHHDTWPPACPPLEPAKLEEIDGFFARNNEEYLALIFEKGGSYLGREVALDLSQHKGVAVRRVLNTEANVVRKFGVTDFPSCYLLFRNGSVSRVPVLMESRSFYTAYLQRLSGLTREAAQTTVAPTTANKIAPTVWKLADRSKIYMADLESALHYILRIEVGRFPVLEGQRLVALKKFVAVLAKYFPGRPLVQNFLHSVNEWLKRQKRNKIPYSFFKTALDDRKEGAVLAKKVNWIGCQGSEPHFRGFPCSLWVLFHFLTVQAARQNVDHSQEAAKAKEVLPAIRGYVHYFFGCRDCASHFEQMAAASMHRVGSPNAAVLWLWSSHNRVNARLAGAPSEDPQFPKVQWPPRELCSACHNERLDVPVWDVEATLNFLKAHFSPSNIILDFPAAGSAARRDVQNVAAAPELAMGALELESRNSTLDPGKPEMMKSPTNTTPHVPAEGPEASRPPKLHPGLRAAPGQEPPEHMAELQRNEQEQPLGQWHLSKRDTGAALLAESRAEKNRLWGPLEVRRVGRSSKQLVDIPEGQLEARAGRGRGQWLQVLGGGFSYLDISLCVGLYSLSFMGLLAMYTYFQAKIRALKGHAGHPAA

Row | Compound | inhibition
1 | O=C(O)[C@@H]1CCN1 | 18.9% (active)
2 | CN(C(=O)Cc1ccc(Cl)c(Cl)c1)C(CN1CCCC1)c1cccc(OCC(=O)O)c1 (stereo not drawn) | -2.6%
3 | C[C@@H]1O[C@@H](O[C@H]2C[C@@H](O)[C@]3(CO)[C@H]4[C@H](O)C[C@]5(C)[C@@H](C6=CC(=O)OC6)CC[C@]5(O)[C@@H]4CC[C@]3(O)C2)[C@H](O)[C@H](O)[C@H]1O | 2.5% [setting not given] (active)
4 | COc1ccc2c(c1OC)C(=O)O[C@H]2[C@@H]1c2cc3c(cc2CCN1C)OCO3 | 12.6% (active)
5 | CCNC(=O)[C@H]1O[C@@H](n2cnc3c(N)ncnc32)C(O)[C@H]1O (stereo partly drawn) | 1.2% (active)
6 | NC(CCP(=O)(O)O)C(=O)O (stereo not drawn) | 12.3% (active)
7 | NCC(O)c1cc(O)c(O)cc1F (stereo not drawn) | 72.8% (active)
8 | C=CCN1CCC23c4c5ccc(O)c4O[C@H]2C(=O)CC[C@@]3(O)C1C5 (stereo partly drawn) | 19.6% [setting not given] (active)
9 | O=[N+]([O-])c1cc(O)c(O)c([N+](=O)[O-])c1 | 84.7% (active)
10 | CCCN(CCC)C1CCc2ccc(O)cc2C1 (stereo not drawn) | 28.1% (active)
11 | O=[N+]([O-])c1ccc2nc(N3CCNCC3)ccc2c1 | 15.5% (active)
12 | NC1CC1c1ccccc1 (stereo not drawn) | 14.9% (active)
13 | CN[C@@H]1C[C@@H](c2ccc(Cl)c(Cl)c2)c2ccccc21 | 3.8% (active)
14 | Oc1ccc2c3c1O[C@H]1c4[nH]c5ccccc5c4C[C@@]4(O)C(C2)N(CC2CC2)CCC314 (stereo partly drawn) | 63.8% [setting not given] (active)
15 | CCS(=O)(=O)Nc1cccc(C(=C2CCCCC2)c2cnc[nH]2)c1 | 14.3% (active)
16 | CS(=N)(=O)CC[C@H](N)C(=O)O (stereo partly drawn) | -10.8%
17 | COc1ccc(C(=O)N2CCCC2=O)cc1 | 20.3% [setting not given] (active)

Row | Compound | inhibition
18 | NNC(=O)c1ccc(O)cc1 | 3.3% (active)
19 | Clc1cc(I)cc(Cl)c1NC1=NCCN1 | 3.8% (active)
20 | Cc1cccc(C)c1NC1=NCCCS1 | 12.9% [setting not given] (active)
21 | CCCN1CCC[C@@H]2Cc3[nH]ncc3C[C@H]21 | 5.1% (active)
22 | CC(C)(O)[C@@H]1[C@H]2OC(=O)[C@@H]1[C@]1(O)C[C@H]3O[C@]34C(=O)O[C@H]2[C@]14C (tested in a mixture with another compound) | 14.8% (active)
23 | O=C1CC[C@@]2(O)C3Cc4ccc(O)c5c4C2(CCN3CC2CC2)[C@H]1O5 (stereo partly drawn) | 16.8% [setting not given] (active)
24 | CC1=NN=C(c2ccc(N)cc2)c2cc3c(cc2C1)OCO3 | 11% (active)
25 | CC(C)N(CCC(C(N)=O)(c1ccccc1)c1ccccn1)C(C)C (stereo not drawn) | 39.4% [setting not given] (active)
26 | CC(=O)[C@H]1CC[C@H]2[C@@H]3CC[C@H]4C[C@](C)(O)CC[C@]4(C)[C@H]3CC[C@]12C | 11.6% [setting not given] (active)
27 | COc1cc(CC(C)N)c(OC)cc1I (stereo not drawn) | 7.8% [setting not given] (active)
28 | NC(C(=O)O)c1cc(=O)[nH]o1 (stereo not drawn) | 4.7% (active)
29 | CC1(C(=O)O)C2CCC(O2)C1(C)C(=O)O (stereo not drawn) | -0.6%
30 | CC(N)Cc1c[nH]c2ccc(O)cc12 (stereo not drawn) | 79% [setting not given] (active)
31 | NCCCP(=O)(O)O | -9.2%
32 | C[C@]12N[C@H](Cc3ccccc31)c1ccccc12 | -13.1% [setting not given]
33 | CC(=O)[C@H]1CCC2C3CC[C@H]4C[C@H](O)CC[C@]4(C)C3CC[C@@]21C (stereo partly drawn) | 4.6% [setting not given] (active)
